# Test results taken from PubChem BioAssay AID624352 (Sanford-Burnham Center for Chemical Genomics, 2012).
# The campaign covered roughly 360,000 compounds. About 2,600 (0.72%) were called active. This is one part of a sample in which actives are shown more often than they occur.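 The calls were made as follows: active = inhibition of the luminescence signal of 40% or more relative to plate controls, in a single-dose primary screen at 18.75 µM; inactive = the rest.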
# Experiment: HIF-2a reporter inhibitors, primary screen, luminescence, 786-0 RCC cells (AID 624352)
# Details: 786-0 RCC cells HIF-2a reporter, luciferase luminescence, overnight; at 18.8 µM; stronger effect = higher value
row,Compound,inhibition
1,CC[C@H]1CC2CN3CCc4c([nH]c5ccccc45)C(C(=O)OC)(C2)C13 (stereo not given in full),20.3% (inactive)
2,Cc1cccc(-n2c(O)c(/C=N/N3CCOCC3)c(=O)[nH]c2=S)c1,19.1% (inactive)
3,COC1C(O)C(C)OC(OC2CCC3(C=O)C(CCC4C3CCC3(C)C(C5=CC(=O)OC5)CCC43O)C2)C1O (stereo not given),82.4% (active)
4,CCCCCCCCCCCCn1ccc(=N)cc1,51.2% (active)
5,O=C1NC(=O)C(Cc2ccccc2)C(=O)N1,0.735% (inactive)
6,Cc1nc2nc(C)c(CCC(=O)N3CCC4(CC3)OCCO4)c(C)n2n1,-0.723% (inactive)
7,COC(=O)CN(CCCl)P1(=O)OCCCN1CCCl (stereo not given),6.36% (inactive)
8,CC=C(C)C(=O)OC1CCN2CC=C(COC(=O)C(O)(C(C)OC)C(C)(C)O)C12 (stereo not given),3.51% (inactive)
9,COc1cc(OC)cc(C2(C#N)CCN(C)CC2)c1,13.2% (inactive)
10,Cc1nc2ccccn2c1P(=S)(N1CCCCC1)N1CCCCC1,18.1% (inactive)
11,CC1([N+](=O)[O-])COP(=O)(Nc2ccc(F)cc2)OC1 (stereo not given),17.4% (inactive)
12,Cc1ccc(C(C)C)c(OCC(=O)N2CCN(CC(=O)N3CCOCC3)CC2)c1,-3.94% (inactive)
13,CN1CCN(Cc2ccccc2C(F)(F)F)CC1,9.38% (inactive)
14,CC(=O)OC1C2(CC3N4C(=O)C5(CO)SSC4(CC31O)C(=O)N5C)OC(C)C(C)(C)C2=O (stereo not given),91.3% (active)
15,O=c1[nH]c(=O)n(-c2ccc(F)cc2)c(O)c1C=NCCN1CCCCC1,24.6% (inactive)
16,COC(=O)C[C@H]1CC[C@H]2NC[C@@H](O)COC[C@@H]2O1,10.3% (inactive)
17,NC(=O)Nc1cccc(C(F)(F)F)c1,1.29% (inactive)
18,CCOC(=O)C1CN(C)CCC1=O (stereo not given),12.2% (inactive)

row,Compound,inhibition
1,CCOC(=O)[C@]12Cc3cc(OC)ccc3[C@H]1N(C(C)C)C(=O)c1ccccc12,24.5% (inactive)
2,C[C@]12CC[C@H](O)CC1=C([N+](=O)[O-])CC1C2CC[C@@]2(C)C1CC[C@@H]2O (stereo not given in full),-4.21% (inactive)
3,COC(=O)C1=C(c2cc3ccccc3s2)C[C@@H]2CC[C@H]1N2C(=O)NC(C)C,6.19% (inactive)
4,c1ccc2sc(C3CCCNC3)nc2c1 (stereo not given),-94.5% (inactive)
5,CN(C)CC1Oc2ccccc2OC1(O)c1ccccc1 (stereo not given),55.3% (active)
6,CC(C)c1c(CN(C)C(C)Cc2ccccc2)n(C)n(-c2ccccc2)c1=O (stereo not given),17.5% (inactive)
7,Cc1ccc(P(=S)(c2ccc(C)o2)N2CCOCC2)o1,-0.609% (inactive)
8,O=P(OC1=CCCCC1)(c1ccccc1)c1ccccc1,12.4% (inactive)
9,CCC(C)(O)C(=O)OC1C(=O)OC2CC3C(C)=CC(=O)C(O)C3(C)C3C4(O)OCC23C1C(C)C4O (stereo not given),66.3% (active)
10,Cc1nn(-c2ccccc2)c(C)c1NC(=O)COC(=O)Cc1ccccc1,8.24% (inactive)
11,COc1ccc(Br)cc1CNCCc1cccc(Cl)c1,7.99% (inactive)
12,COc1ccc(CCn2c(O)c(C=NCCCn3ccnc3)c(=O)[nH]c2=O)cc1OC,11.2% (inactive)
13,O=c1c2ccccc2nc(CBr)n1-c1ccc(Cl)cc1,-7.93% (inactive)
14,C[C@]12CC[C@H](O)C[C@H]1CC[C@@H]1C2CC[C@]2(C)[C@@H](C3=CC(=O)OC3)[C@@H](O)C[C@]12O (stereo not given in full),33.4% (inactive)
15,CC(=CCOc1ccc2ccc(=O)oc2c1)C1=CC(=O)C(C)(C)O1,65.2% (active)
16,CCOC(=O)[C@]12Cc3ccccc3[C@H]1N(C1CCCCC1)C(=O)c1cc(OC)ccc12,81.9% (active)
17,CC(Cc1cccs1)NCc1ccc(Cl)cc1 (stereo not given),-5.05% (inactive)
